D1 ag = activates the human D1 dopamine receptor; actives 1% (n = 360,000); P21728; AID 504660; activation, % at 2 µM; HEK293 T-REx D1 cells, calcium flux, agonist mode; further: 0% is about no effect
Target sequence (P21728 whole entry, looked up): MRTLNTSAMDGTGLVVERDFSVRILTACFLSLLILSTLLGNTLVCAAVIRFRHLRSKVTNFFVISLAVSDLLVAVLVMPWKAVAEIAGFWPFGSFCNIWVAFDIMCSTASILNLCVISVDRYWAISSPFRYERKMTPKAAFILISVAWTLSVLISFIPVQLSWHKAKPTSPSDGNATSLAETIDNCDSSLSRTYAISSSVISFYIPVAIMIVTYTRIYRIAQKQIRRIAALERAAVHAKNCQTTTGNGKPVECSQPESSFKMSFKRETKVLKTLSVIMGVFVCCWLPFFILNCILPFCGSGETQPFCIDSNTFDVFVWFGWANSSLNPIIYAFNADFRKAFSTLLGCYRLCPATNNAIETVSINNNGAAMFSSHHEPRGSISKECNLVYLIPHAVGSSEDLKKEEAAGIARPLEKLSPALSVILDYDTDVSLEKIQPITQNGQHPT
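Inducible HEK293 T-REx D1 cells, force-coupled to calcium signalling, were plated at 4000 cells/well with tetracycline and held overnight at 30 C. After no-wash calcium dye loading, compound-evoked calcium rise over 180 s flagged agonists.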
TRHR agonist = TRH receptor (human) agonism; TRHR cells, calcium flux fluo-8, FDSS agonist mode; P34981; actives 0.18% (n = 360,000); activation, % at 2 µM; further: 0% is about no effect
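Read-out: compound-evoked intracellular calcium rise in TRHR cells, fluo-8 dye, kinetic FDSS fluorescence at 1 s/cycle following a 10-cycle baseline. Cells cultured overnight before dye loading (30 min–1.5 h, RT).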
TRHR enhancer = allosterically enhances the human TRH receptor | P34981 | TRHR cells, fluo-8 calcium fluorescence, EC20 TRH enhancement | enhancement, % at 2 µM | actives 0.66% (n = 360,000); in the data active means enhancement above about 30%; further: 0% is about no effect
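Enhancer read-out: after compound pinning and an initial kinetic agonist-mode read, an EC20 of TRH (10 nM final) was injected and fluo-8 calcium signal (Ex 480/Em 530) followed at 1 s/cycle for 100 cycles in TRHR-expressing cells.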
D1 antag = blocks dopamine activation of the human D1 receptor. activity change, negative = inhibition, % at 10 µM. P21728. actives 3.2% (n = 360,000). HEK293 TREx D1 cells, calcium flux, dopamine EC80; hits give low values; in the data active means activity change below about -30%; further: on the % scale 0 is the no-effect control and ±100 the full control effect
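Compound effects on dopamine-evoked calcium signalling were measured in tetracycline-induced HEK293 Trex D1 cells. Dopamine at EC80 followed a 180 s compound pre-read, and fluorescence was tracked kinetically for 180 s more.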
D1 PAM = enhances dopamine response at the human D1 receptor. P21728. HEK293 TREx D1 cells, calcium flux, dopamine EC20 potentiation. potentiation, % at 10 µM. actives 0.036% (n = 360,000). AID 504651; in the data active means potentiation above about 30%; further: 0% is about no effect
The depositor's hits bear a star; ! = repeats disagree. In the library only some 4.7% were active in any assay of this set; here they are far more common. Unless noted, no stated cut-off is given here; in the data, active means activation above about 30%; inactive means the rest.

SMILES | D1 ag | TRHR agonist | TRHR enhancer | D1 antag | D1 PAM
Cc1ccc(-n2nc(C)c3c(C(=O)O)cc(C)nc32)cc1 | 0 | 0 | 4 | -50* | -5
Cc1ccc(S(=O)(=O)N2CCOCC2)cc1NC(=O)COC(=O)Cn1c(C)csc1=O | 3 | 0 | 5 | -31* | -8
Cc1cc(C)c2c(CC(=O)Nc3nnc(CC(C)C)s3)coc2c1 | 3 | 1 | 1 | -4 | -1
N#Cc1nc(Nc2cc(F)cc(F)c2)c2ncn(C3CCCC3)c2n1 | 3 | 1 | 2 | 1 | 3
Fc1ccc(-c2cc(C(F)(F)C(F)F)[nH]n2)cc1 | 64* | 17 | 5 | -48* | -15
COc1cc(/C=N/NC(=O)CNC(=O)/C=C/c2ccco2)cc(OC)c1OC | 3 | 0 | 31* | 2 | -3
COc1ccc(CC(=O)Nc2cc(Cl)ccc2O)cc1 | 16 | -2 | 8 | -35* | -4
COC(=O)C1=C(C)NC(C)=C(C(=O)OCCN(C)Cc2ccccc2)C1c1cccc([N+](=O)[O-])c1 (configuration not stated) | 0 | -1 | -1 | -35* | -5
Cc1ccc(-c2nnc(Nc3ccc(O)cc3)c3ccccc23)cc1S(=O)(=O)NC(C)(C)CO | -1 | -1 | 18 | -44* | -3
COC(=O)c1cccc(Nc2nn3c(=O)c4cc5c(cc4nc3s2)OCO5)c1 | -1 | 0 | -1 | -4 | 0
N#Cc1c(-c2ccc3c(c2)OCO3)csc1N | 4 | 0 | 0 | 2 | -8
CCCSCCCNC(=O)C1CCN(c2nc3ccccc3nc2C(F)(F)F)CC1 | 11 | 0 | 3 | -24 | -5
Cc1ncoc1C(=O)N1CCCC(CCC(=O)NCc2ccc(F)c(F)c2)C1 (configuration not stated) | 2 | 0 | -2 | -4 | -1
CCOC(=O)/C(C#N)=C\c1cn(C)c2ccccc12 | 3 | -1 | -1 | -32* | -4
CCOc1ccccc1CNC(=O)CN1C(=O)CCc2cc(S(=O)(=O)N3CCCCC3)ccc21 | 8 | -1 | 2 | 13 | 0
CCOC(=O)C1CCN(C(=O)c2ccc(N3CCCC3=O)cc2)CC1 | 3 | 3 | 34* | 5 | -3
CCCC(=O)N(c1ccc2oc3c(c2c1)CCCC3)S(=O)(=O)c1cc(C)ccc1C | 2 | 1 | -2 | -46* | -3
CCOC(=O)c1nn(-c2ccccc2)c(=O)cc1OCC(=O)Nc1cc(C)ccc1OC | 2 | 1 | 2 | -4 | 6
CCOC(=O)c1ccc(N2C(=O)c3n[nH]c(-c4ccco4)c3C2c2cccc(O)c2)cc1 (configuration not stated) | 2 | 1 | 19 | 35 | 6
O=C(NC1CCN(C(=O)Nc2ccc(F)cc2)CC1)c1cccc(F)c1 | 1 | 0 | 6 | 12 | -6
Cc1ccccc1NC(=O)c1c(NC(=O)C(C)Oc2cccc(Cl)c2)sc2c1CCCC2 (configuration not stated) | -1 | 0 | -6 | -19 | -1
CN1CCN(CCOC2Cc3ccccc3Sc3ccc(Cl)cc32)CC1 (configuration not stated) | 29 | 1 | 0 | -66* | -21
CC(C)Cc1[nH]c(=O)c(C#N)c2c1COC(C)(C)C2 | 1 | 0 | 0 | -33* | -5
COC(=O)/C=C/c1cnc[nH]1 | 2 | 1 | -1 | -31* | 8
O=C(NCCCN1CCN(c2cccc(Cl)c2)CC1)c1sc2ncccc2c1-n1cccc1 | 2 | 0 | -4 | -35* | -5
SMILES | D1 ag | TRHR agonist | TRHR enhancer | D1 antag | D1 PAM
O=C(CCN1CCN(c2ccccc2)CC1)Nc1ccc(OCc2ccccc2)cc1 | 1 | 0 | 4 | 1 | -7
O=C(COC(=O)C12CC3CC(CC(Cl)(C3)C1)C2)NCc1ccco1 | -1 | -1 | 2 | 3 | 5
COc1ccc(N2C(=O)C3CCCN3C2c2ccc(Cl)cc2)cc1 (configuration not stated) | 1 | 0 | 8 | 0 | -4
O=C(CCNC(=O)Cn1ccc2ccccc2c1=O)NCCCN1CCOCC1 | 1 | -1 | -10 | 16 | 4
O=C(Nc1cccc(C(=O)O)c1)/C(=C\c1ccc2c(c1)OCO2)NC(=O)c1ccco1 | 0 | 1 | 33* | -7 | -3
CC(=O)c1cccc(Nc2cc(C)nc3nc(-c4ccccc4C)nn23)c1 | 3 | -2 | 3 | -6 | -1
Cc1cccc(OCCCCn2c(CO)nc3ccccc32)c1 | 1 | 0 | 5 | -38* | -5
Cc1ccc(Cl)c(OC(=O)Cn2cnc3c2c(=O)n(C)c(=O)n3C)c1 | 14 | -1 | 2 | -41* | 3
Cc1ccc(C=Nc2ccccc2C(N)=O)cc1 | 60* | 0 | -8 | -35* | -8
O=C(O)CCc1cc(I)c(Oc2ccc(O)c(I)c2)c(I)c1 | 85* | 2 | 13 | 0 | -9
N#Cc1nc(Nc2ccc3ccccc3c2)nc(NC2CCCC2)n1 | 4 | 1 | 26 | 39 | 7
COc1ccc(-n2nnnc2SCC(=O)Nc2ccccc2F)cc1 | 5 | 0 | 2 | 5 | -16
O=C1COc2ccc(S(=O)(=O)N3CCN(c4ccccc4)CC3)cc2N1 | 3 | 0 | 2 | 3 | -6
Cc1ccc(C)c(OCCn2cc(C(=O)O)c3ccccc32)c1 | 4 | 0 | -4 | -40* | -11
O=C(/C=C/c1ccccc1)NCCSCc1ccccc1Cl | 14 | 1 | -8 | -32* | -4
Cc1cc2cc(CN(Cc3cccs3)C(c3nnnn3C(C)(C)C)C(C)C)c3nnnn3c2cc1C (configuration not stated) | 1 | 2 | 5 | -5 | -6
CCN(CC(=O)NCc1ccc(F)cc1)C(=O)c1ccc(C)o1 | 4 | 1 | 32* | 15 | -2
O=C(Nc1cccc(Cl)c1)c1cc(S(=O)(=O)N2CCC3(CC2)OCCO3)ccc1F | -1 | 1 | 7 | -2 | 4
CC1CCN(C(=O)c2cc(-c3ccc4c(c3)OCO4)on2)CC1 | 3 | -2 | 6 | -33* | 6
Cc1ccc(CS(=O)(=O)CCC(=O)NCCc2ccccc2)cc1 | 0 | -1 | -3 | -14 | 1
